Measured values taken from PubChem BioAssay (NCI).
Compounds without any hit were thinned out: in the full panel of roughly 83,000, 20% have a hit.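 Negative percent growth values reflect cell death: -40 means 40% of the cells present at the start died, and -100 means all died.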 Unmarked numbers belong to inactive results. Active and inactive are the calls of the source. How the source made its calls: active means growth percent below 10; inactive means the rest.

Each compound was assayed on HOP-92 NSCLC (assay: NCI-60 one-dose screen, 48 h (100 = growth as untreated, 0 = no growth, -100 = all killed)). Conditions: 10 µM unless noted.

SMILES	growth
O=C(Nc1ccc(Cl)cc1)Oc1c(Cl)c(Cl)c(Cl)c(Cl)c1Cl	41%
CC(=O)/C(=C/c1ccc([N+](=O)[O-])cc1)C(=O)c1ccccc1	70.1%
Cc1cccc(N2CCC(=O)NC2=S)c1	105%
Cc1ccc(S(=O)(=O)OCCCOS(=O)(=O)c2ccc(C)cc2)cc1	77.4%
CCOC(=O)c1c(C)nc2c(c1N)CC(=O)N2Cc1ccc(OC)cc1	-4.45% (active)

What follows are compounds tested on NCI-H522 lung in the same assay as above. Conditions: 10 µM unless noted.

SMILES	growth
CCNC(=O)Oc1ccc(/C(=C(/C)Cc2ccc(OC)cc2)c2ccc(OCCN3CCCCC3)cc2)cc1	72.8%
COC(=O)C(Cc1ccccc1)NC(=O)c1ccc(NC(=O)c2[nH]c(C)c(Cl)c2Cl)c(OC(C)C)c1 (stereo not given)	93.9%
Cc1ccc(S(=O)(=O)Oc2ccc3sc4cccc(NCCN(C)C)c4c(=O)c3c2)cc1	-81.7% (active)
O=C(Nc1ncccc1OCc1ccccc1)NC1CCCCCC1	72.6%
CCNc1nc(O)c(/C=C2\C=Nc3ncccc32)s1	-28.6% (active)
Ic1ccccc1I	100%
CC1=C2[C@@H](CC1)[C@]1(C)O[C@@](C3CCCCC3)(C[C@H]1OC(=O)CO)[C@H]2OC(=O)/C=C/c1ccccc1	68%
Cc1ccc(-c2csc(NC(=O)c3ccccc3CN3C(=O)c4ccccc4C3=O)n2)cc1	82.1%
Oc1c(CN2CCCC2)cc(CSCc2ccccc2)c2cccnc12	12.9%
Cc1ccc(-c2nc(SCc3nc4cc(Cl)c(Cl)cc4[nH]3)[nH]c(=O)c2C#N)cc1	89.1%
CC/C=C\CCC/C=C1/C(=O)C=C[C@@H]1C/C=C\CCCC(=O)OC	11.7%
C=C1C(=O)O[C@H]2[C@H]1CC/C(Cn1cc(CCC)nn1)=C\CC[C@@]1(C)O[C@@H]21	-70.7% (active)
CN(C)CCCC1(c2ccc(F)cc2)OCc2cc(-c3ccc4cc[nH]c4c3)ccc21 (stereo not given)	61.5%
COc1ccc(CCN(CC(=O)N(CC(N)=O)C2CCC[C@@H]2OCc2ccccc2)C(=O)CN(C(=O)CN(CCc2ccc(Cl)cc2)C(=O)CN(C(=O)CN(C)Cc2ccccc2F)[C@H](C)C2CCCCC2)[C@H](C)C2CCCCC2)cc1OC (stereo not given in full)	24.5%
COc1ccc(C(=O)Cn2c(C(=O)c3ccc(Cl)cc3)nc3ccccc32)cc1	14.8%
O=C1/C(=C/c2ccccc2F)CN(C(=O)C(Cl)Cl)C/C1=C\c1ccccc1F	-49.8% (active)
CCOC(=O)C1=C(C)C(Cl)=N/C1=C\c1[nH]c(Cl)c(C)c1C(=O)OCC	77.5%
COc1ccc(/C=C/C(c2cc(OC)c(OC)c(OC)c2)n2cncn2)cc1 (stereo not given)	28.4%
CCN1C(=O)N(CC)C2C1NC(=S)N2/N=C/c1ccc(C(F)(F)F)cc1 (stereo not given)	48.2%
C[C@H](CCCC(=O)NCC#CCN1CCN(C)CC1)[C@H]1CC[C@H]2[C@@H]3CC[C@@H]4CC(=O)CC[C@]4(C)[C@H]3CC[C@]12C	102%

SMILES	growth
Fc1cccc(-c2ccc3c(c2)C2(CCNCC2)CN3)c1	90.4%
CCN1C(=O)N(CC)C2Nn3c(s/c(=C\c4ccccc4Br)c3=O)=NC21 (stereo not given)	-12.8% (active)
O=C(NCc1cccc(CNC(=O)Nc2nc3ccccc3[nH]2)c1)Nc1nc2ccccc2[nH]1	1.54% (active)
O=C1Nc2ccccc2/C1=C\c1c[nH]c2ccc(Br)cc12	35.8%
COc1cc(C2C(C(=O)OCc3ccccc3)=C(C)NC(C)=C2C(=O)OCc2ccccc2)cc(OC)c1OC	25%
CCn1cc(CNc2ccc(C(=O)Nc3cc4cc(OC)c(OC)cc4c(C)n3)cc2)cn1	9.72% (active)
COc1cc(/C=C/C(=O)/C=C(O)/C=C/c2ccc(OC(=O)C34CC5CC(CC(C5)C3)C4)c(OC)c2)ccc1OC(=O)C12CC3CC(CC(C3)C1)C2	94.8%
COc1ccc(C2=CN3CC=CC3CC2=O)cc1 (stereo not given)	85.2%
C=C(C)[C@@H]1CCC[C@]2(C(=O)O)CC[C@]3(C)[C@@H](CC[C@@H]4[C@@]5(C)C/C(=C/c6ccncc6)C(=O)C(C)(C)[C@@H]5CC[C@]43C)[C@@H]12	16.6%
FC(F)(F)c1ccc(Cn2cc(CSc3nc4ccccc4s3)nn2)cc1	88.2%
CCCn1nc(C(=O)N(C)Cc2ccccc2)c2c1CCC(N1CCc3ccccc31)C2 (stereo not given)	86.5%
CCN1C(=O)N(CC)C2C1NN=c1s/c(=C\c3cnc(C)n3C)c(=O)n12 (stereo not given)	-14.4% (active)
CCOC(=O)c1c(C)nc2ccccc2c1/C=C/c1ccccc1	54.7%
CN1CCN(C(=S)SCCCCOc2cc(=O)oc3ccccc23)CC1	63.6%
Nc1nc(N)c2c(n1)NC(c1cccc(Nc3ccnc4cc(C(F)(F)F)ccc34)c1)CC(c1ccc(Br)cc1)=N2 (stereo not given)	48.8%
O=C(Nc1ccc(Cl)cc1)Oc1c(Cl)c(Cl)c(Cl)c(Cl)c1Cl	83.2%
CC(=O)/C(=C/c1ccc([N+](=O)[O-])cc1)C(=O)c1ccccc1	52%
Cc1cccc(N2CCC(=O)NC2=S)c1	97%
Cc1ccc(S(=O)(=O)OCCCOS(=O)(=O)c2ccc(C)cc2)cc1	89%
CCOC(=O)c1c(C)nc2c(c1N)CC(=O)N2Cc1ccc(OC)cc1	-1.06% (active)
